In PubChem BioAssay (NCI):
Where “and” joins values, the source holds several entries; their conditions need not be identical. Equal values may be shown once. About 83,000 compounds went through this panel and 20% of them were active in at least one assay; those are over-represented in the sample as a whole.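 Cells were grown in 96-well plates and exposed to the test compound at a single concentration for 48 hours; results are reported as percent growth, with values below 10 considered active.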 Calls of active or inactive are those of the source.

Experiments:
Assay in all cases: NCI-60 one-dose screen, 48 h (100 = growth as untreated, 0 = no growth, -100 = all killed)
SR leukemia = details: 10 µM unless noted
RPMI-8226 leukemia = details: 10 µM unless noted
OVCAR-8 ovarian = details: 10 µM unless noted
OVCAR-5 ovarian = details: 10 µM unless noted
OVCAR-4 ovarian = details: 10 µM unless noted
IGROV1 ovarian = details: 10 µM unless noted
HS 578T breast = details: 10 µM unless noted
NCI/ADR-RES ovarian = details: 10 µM unless noted
T-47D breast = details: 10 µM unless noted
BT-549 breast = details: 10 µM unless noted
SW-620 colon = details: 10 µM unless noted
MCF7 breast = test system: MCF7 breast
HCT-116 colon = details: 10 µM unless noted
HCC-2998 colon = details: 10 µM unless noted
KM12 colon = details: 10 µM unless noted
OVCAR-3 ovarian = details: 10 µM unless noted
MDA-MB-435 melanoma = details: 10 µM unless noted
SK-OV-3 ovarian = details: 10 µM unless noted

Row | Structure (SMILES) | growth (SR leukemia) | growth (RPMI-8226 leukemia) | growth (OVCAR-8 ovarian) | growth (OVCAR-5 ovarian) | growth (OVCAR-4 ovarian) | growth (IGROV1 ovarian) | growth (HS 578T breast) | growth (NCI/ADR-RES ovarian) | growth (T-47D breast) | growth (BT-549 breast) | growth (SW-620 colon) | growth (MCF7 breast; 10 µM) | growth (HCT-116 colon) | growth (HCC-2998 colon) | growth (KM12 colon) | growth (OVCAR-3 ovarian) | growth (MDA-MB-435 melanoma) | growth (SK-OV-3 ovarian) | growth (MCF7 breast; 20 µM)
1 | COC(=O)c1nc(=S)[nH]c(C(=O)OC)c1C(=O)c1ccc2ccccc2c1 | 93.5% (inactive) | 103% (inactive) | 107% (inactive) | 101% (inactive) | 96.9% (inactive) | 98.5% (inactive) | 103% (inactive) | 106% (inactive) | 86.5% (inactive) | 131% (inactive) | 101% (inactive) | 94.4% (inactive) | 107% (inactive) | 113% (inactive) | 107% (inactive) | – | – | – | –
2 | CC(C)(C)c1ccc(O)c(C2CCCCC2)c1 | 84.9% (inactive) | 83% (inactive) | 96.3% (inactive) | 101% (inactive) | 101% (inactive) | 137% (inactive) | – | 117% (inactive) | 108% (inactive) | 127% (inactive) | 99.6% (inactive) | 101% (inactive) | 95% (inactive) | 111% (inactive) | 91.1% (inactive) | 110% (inactive) | 117% (inactive) | – | –
3 | O=C1c2cccnc2-c2nccc3c2c1nc1cc(Br)ccc13 | -38.2% (active) and 17.6% (inactive) | -49.7% (active) and -22.2% (active) | – | 32.3% (inactive) and -53% (active) | -54.2% (active) and -85.3% (active) | -77.6% (active) and -77.5% (active) | -74% (active) and -32.9% (active) | -50.7% (active) and -38.1% (active) | -34.3% (active) and -63.8% (active) | -73.9% (active) and -67.8% (active) | -63.4% (active) and -74.8% (active) | -41.9% (active) and -57.8% (active) | -81.5% (active) and -68.7% (active) | -100% (active) and -82.7% (active) | -96.7% (active) and -76.7% (active) | -83.1% (active) and -95.4% (active) | -68.4% (active) and -94.5% (active) | -10.1% (active) and -96% (active) | –
4 | CN(C)c1ccc(/C=N/N=C(\C#N)[S][Sn]([Cl])([c]2ccccc2)[c]2ccccc2)cc1 | 5.61% (active) | -13.8% (active) | – | 13.1% (inactive) | 28.1% (inactive) | 43% (inactive) | 61.7% (inactive) | 66.9% (inactive) | -65.8% (active) | 57.5% (inactive) | – | -81.9% (active) | -59.4% (active) | 63.5% (inactive) | 63.3% (inactive) | -80.1% (active) | 15.6% (inactive) | 99.7% (inactive) | –
5 | Cc1c2ccccc2c(C)c2c1ccc1ccccc12 | 63.8% (inactive) | 84.3% (inactive) | – | 95.6% (inactive) | 89.9% (inactive) | 81% (inactive) | 98% (inactive) | 106% (inactive) | 65.3% (inactive) | 98.8% (inactive) | – | 32.2% (inactive) | 81.3% (inactive) | 104% (inactive) | 89.3% (inactive) | 105% (inactive) | 92% (inactive) | 99.4% (inactive) | –
6 | O=C1C2=C(Nc3cc([N+](=O)[O-])ccc3N2)OC1c1c2ccccc2cc2ccccc12 (configuration not stated) | 23.5% (inactive) | 15% (inactive) | 47.5% (inactive) | 75.8% (inactive) | 50% (inactive) | 52.3% (inactive) | 73.6% (inactive) | 38.3% (inactive) | 47.4% (inactive) | 23.3% (inactive) | – | 22.3% (inactive) | 15.5% (inactive) | 72.6% (inactive) | 16.7% (inactive) | 69.4% (inactive) | 73% (inactive) | – | –
7 | S=C(N/N=C/c1ccccn1)Nc1ccccn1 | -29% (active) | -2.91% (active) | 14.2% (inactive) | 49.2% (inactive) | – | 27% (inactive) | 97.4% (inactive) | 7.98% (active) | 31% (inactive) | 38.1% (inactive) | – | 14.3% (inactive) | 1.18% (active) | 25.2% (inactive) | 29.7% (inactive) | -0.151% (active) | 47.4% (inactive) | 36.4% (inactive) | –
8 | Cc1ccnc(NC(c2ccccc2)c2ccc3cccnc3c2O)c1 (configuration not stated) | 10% (inactive) | 51.5% (inactive) | 28.1% (inactive) | 69.9% (inactive) | 20.6% (inactive) | 36.5% (inactive) | 66.9% (inactive) | 22.4% (inactive) | 54.7% (inactive) | 57.1% (inactive) | 48.9% (inactive) | 22.4% (inactive) | 31.8% (inactive) | 27.3% (inactive) | 32.8% (inactive) | – | 30.5% (inactive) | – | –
9 | N[C@H](C(=O)O)[C@@H]1CC(Cl)=NO1 | 21.2% [20 µM] (inactive) | 28.9% [20 µM] (inactive) | 30.3% [20 µM] (inactive) | 28.4% [20 µM] (inactive) | 48.1% [20 µM] (inactive) | 10.8% [20 µM] (inactive) | 27.2% [20 µM] (inactive) | 28.4% [20 µM] (inactive) | 37.4% [20 µM] (inactive) | 27.3% [20 µM] (inactive) | 10.2% [20 µM] (inactive) | – | 14.1% [20 µM] (inactive) | 34.7% [20 µM] (inactive) | 18.2% [20 µM] (inactive) | – | – | 34.1% [20 µM] (inactive) | 12.3% (inactive)
10 | CC(=O)ON=C1C=CC(=C(C#N)c2ccccc2)C=C1 | 17.4% (inactive) | 18.7% (inactive) | 2.27% (active) | 123% (inactive) | 60.6% (inactive) | 2.9% (active) | 15.5% (inactive) | -10.8% (active) | 42.3% (inactive) | 50.7% (inactive) | 6.41% (active) | 15.5% (inactive) | -13.1% (active) | 88.3% (inactive) | -48.2% (active) | -30.6% (active) | -2.19% (active) | – | –
11 | C1=C(c2ccccc2)C(c2ccc(OCCN3CCCCC3)cc2)Oc2ccccc21 (configuration not stated) | -0.379% (active) | 15.5% (inactive) | 77% (inactive) | 72.4% (inactive) | 64% (inactive) | 44.2% (inactive) | 75.6% (inactive) | 68.4% (inactive) | 26.1% (inactive) | 72.9% (inactive) | 16.2% (inactive) | 6.42% (active) | 46.6% (inactive) | 34.1% (inactive) | 46.4% (inactive) | 65.6% (inactive) | 18.7% (inactive) | – | –
12 | CCC(c1cccc(O)c1)C(CC)c1cccc(O)c1 (configuration not stated) | 16.5% (inactive) | 31.6% (inactive) | 85.6% (inactive) | 96.3% (inactive) | 67.6% (inactive) | 72.4% (inactive) | 54.2% (inactive) | 72.1% (inactive) | 53.8% (inactive) | 66% (inactive) | – | 16.8% (inactive) | 34.4% (inactive) | 67% (inactive) | 36.7% (inactive) | – | -15.9% (active) | – | –
13 | COc1cc(/C=C/C(C)=O)ccc1O | 93.2% (inactive) and 89.3% (inactive) | 116% (inactive) | 104% (inactive) and 105% (inactive) | 92.3% (inactive) and 102% (inactive) | 108% (inactive) and 103% (inactive) | 101% (inactive) and 119% (inactive) | 113% (inactive) | 107% (inactive) and 100% (inactive) | 97.2% (inactive) and 106% (inactive) | 104% (inactive) | 104% (inactive) and 110% (inactive) | 96.8% (inactive) and 98.8% (inactive) | 104% (inactive) and 103% (inactive) | 102% (inactive) and 104% (inactive) | 90% (inactive) and 92.7% (inactive) | – | 101% (inactive) and 106% (inactive) | – | –
14 | O=C1C=CC(=O)N1C1c2ccccc2-c2ccccc21 | -26.9% (active) | 90.7% (inactive) | 99.8% (inactive) | 109% (inactive) | 110% (inactive) | 99.4% (inactive) | 102% (inactive) | 100% (inactive) | 73.6% (inactive) | – | 14.7% (inactive) | 85.8% (inactive) | 97.9% (inactive) | 114% (inactive) | 107% (inactive) | – | 110% (inactive) | – | –
15 | Cc1cc(N)c2ccccc2[n+]1CCCCCCCCCC[n+]1c(C)cc(N)c2ccccc21 | -53% (active) and 3.2% (active) | 9.49% (active) and -11.6% (active) | 26.8% (inactive) | -58.1% (active) | 21.2% (inactive) and 19.8% (inactive) | 4.94% (active) and -18.4% (active) | 34.7% (inactive) | 66.2% (inactive) and 64.1% (inactive) | 5.34% (active) and -12.1% (active) | -29% (active) and -15.7% (active) | 11.6% (inactive) and 18.1% (inactive) | 11.9% (inactive) and -3.39% (active) | 4.6% (active) and 3.4% (active) | 0.513% (active) | -48.4% (active) and 6.86% (active) | -16.7% (active) and 15% (inactive) | -77.2% (active) and 6.1% (active) | – | –
16 | Oc1c(Cl)cc(Cl)c2cccnc12 | 32.7% (inactive) and 31.9% (inactive) | 50.3% (inactive) and 50.1% (inactive) | – | 94.9% (inactive) | 50.1% (inactive) and 45.7% (inactive) | 52.9% (inactive) | 72.9% (inactive) and 52% (inactive) | 27.4% (inactive) and 29.3% (inactive) | 52.4% (inactive) and 43.4% (inactive) | 53.1% (inactive) and 40.3% (inactive) | – | 50.8% (inactive) and 29.1% (inactive) | 40.6% (inactive) and 25.6% (inactive) | 74.6% (inactive) and 69.2% (inactive) | 54.2% (inactive) and 52.3% (inactive) | 68% (inactive) and 15.3% (inactive) | 63.1% (inactive) and 54.3% (inactive) | 86.5% (inactive) and 65.8% (inactive) | –
